Among the data in the supplement of paper PMC6411743 are NP40-soluble protein abundance values, retold here.

± gives the standard deviation of the averaged measurements. The full data set covers some 5,400 targets. This sample favours those with the largest changes.

The target of this assay is T1, B1ALK7|Q14155-1|Q14155-5 (UniProt Q14155).
T1 sequence (whole entry): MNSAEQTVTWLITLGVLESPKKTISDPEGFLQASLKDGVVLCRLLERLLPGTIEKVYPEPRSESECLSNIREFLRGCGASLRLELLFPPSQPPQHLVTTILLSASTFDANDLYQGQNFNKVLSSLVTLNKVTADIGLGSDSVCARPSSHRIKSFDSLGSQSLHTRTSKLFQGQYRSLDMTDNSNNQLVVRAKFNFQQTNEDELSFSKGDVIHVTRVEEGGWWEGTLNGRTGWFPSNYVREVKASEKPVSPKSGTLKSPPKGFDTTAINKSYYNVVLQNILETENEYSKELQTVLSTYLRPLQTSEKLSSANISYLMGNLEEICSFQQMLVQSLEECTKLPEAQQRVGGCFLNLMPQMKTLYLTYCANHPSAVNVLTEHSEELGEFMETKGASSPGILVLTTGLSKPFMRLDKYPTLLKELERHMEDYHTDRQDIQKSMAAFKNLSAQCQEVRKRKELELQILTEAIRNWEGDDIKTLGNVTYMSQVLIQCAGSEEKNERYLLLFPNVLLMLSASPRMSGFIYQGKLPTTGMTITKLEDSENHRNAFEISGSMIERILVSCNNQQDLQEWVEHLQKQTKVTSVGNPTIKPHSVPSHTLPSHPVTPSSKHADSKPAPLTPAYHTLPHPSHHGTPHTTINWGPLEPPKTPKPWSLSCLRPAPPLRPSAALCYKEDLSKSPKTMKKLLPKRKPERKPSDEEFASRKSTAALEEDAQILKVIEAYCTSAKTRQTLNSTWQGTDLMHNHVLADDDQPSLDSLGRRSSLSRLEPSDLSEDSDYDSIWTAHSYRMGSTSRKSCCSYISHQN
Description: NP40-soluble protein abundance relative to vehicle (solubility fold change) (ratio); higher = more soluble protein in presence of GTP. How it is done:
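Solubility proteome profiling in Jurkat crude lysate. Lysate was treated with Mg-GTP (0.1-10 mM) for 10 min at room temperature and 3 min at 37 °C, then solubilised with 0.8% NP40 and benzonase, followed by ultracentrifugation. Proteins were quantified by TMT10 LC-MS/MS; the value is the NP40-soluble abundance relative to the NP40-processed vehicle, from 3 independent experiments.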

Consider `Nc1nc2c(ncn2[C@@H]2O[C@H](COP(=O)(O)OP(=O)(O)OP(=O)(O)O)[C@@H](O)[C@H]2O)c(=O)[nH]1` [guanosine triphosphate], for which the NP40-soluble protein abundance runs as follows: (concentration: 0.1mM) 0.994 ± 0.036; (concentration: 0.5mM) 0.9903 ± 0.0023; (concentration: 1mM) 1.004 ± 0.007; (concentration: 2mM) 1.01 ± 0.028; (concentration: 4mM) 0.996 ± 0.015; (concentration: 6mM) 0.9797 ± 0.0044. For the same compound, the NP40-soluble protein abundance is 1 ± 0.033 (concentration: 8mM) and 0.977 ± 0.046 (concentration: 10mM).
